Screening data from PubChem BioAssay.
Tau fluor counter = counter-screen for tau fibril formation inhibitors | tau K18 P301L Alexa594 fluorescence, heparin fibrillization | Potency, µM (highest dose often 57.7 µM), for inactives: at the top dose activity change, negative = decrease | 280,000 compounds, 0.93% hits | AID 1463; further: potency means the concentration at half of the fitted maximal effect; nearly all actives have a fitted effect of over 55% in size
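Human tau K18 P301L (15 uM unlabeled, 0.24 uM Alexa 594-labeled) in 100 mM sodium acetate pH 7 with 20 uM heparin, 6 hr at 37 C. ThT 30 uM added, 1 hr ambient; Alexa 594 FP and total fluorescence read at 555/632 nm.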
Coupling enz = counter-screen for Giardia aldolase inhibitors: coupling enzyme system. activity change, negative = inhibition, % at 58.2 µM, hits read low. 290,000 compounds, 0.67% hits. AID 2472. coupling enzyme system counterscreen, AmpLite Red fluorescence; in the data active means activity change below about -30%
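Final compound at 57.5 uM, incubated 10 min at RT with coupling enzyme reagent (glyceraldehyde-3-phosphate), then 20 min with substrate and AmpLite Red detection. Fluorescence read at 525/598 nm; tests interference with the coupling assay, not aldolase inhibition.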
Tau FP inhib = inhibitors of human tau fibril formation. P10636. K18 P301L tau heparin fibrillization, Alexa594 FP, 6 h. Potency, µM (doses to about 57.7 µM), for the others: top-dose activity, negative = inhibition, usual class: inhibitors. 280,000 compounds, 0.39% hits. AID 1468; further: potency means the concentration at half of the fitted maximal effect; nearly all actives have a fitted effect of over 55% in size
Target sequence (P10636 561-689 P618L limits assumed): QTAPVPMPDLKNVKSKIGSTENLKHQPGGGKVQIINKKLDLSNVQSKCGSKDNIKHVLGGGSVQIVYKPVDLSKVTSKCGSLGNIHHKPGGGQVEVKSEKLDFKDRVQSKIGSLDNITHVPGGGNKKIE
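K18 P301L tau (15 uM unlabeled/0.24 uM Alexa 594-labeled, final) + compound + heparin 20 uM final; 100 mM NaOAc pH 7; 6 hr 37 C; ThT 30 uM final added, 1 hr RT; FP ex 555/em 632 nm.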
Tau ThT inhib = inhibitors of human tau fibril formation, thioflavin T binding | Potency, µM (series often up to 57.4 µM), inactives show at the highest dose activity, negative = inhibition, hits mostly inhibitors | recombinant tau K18 P301L (four-repeat tau fragment), heparin-induced fibrillization, ThT fluorescence | P10636 | 270,000 compounds, 2.1% hits; further: potency means the concentration at half of the fitted maximal effect; nearly all actives have a fitted effect of over 55% in size
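Tau K18 P301L fragment (15 uM unlabeled plus 0.24 uM Alexa 594-labeled) in 100 mM sodium acetate pH 7 with compound, fibrillization induced by 20 uM heparin for 6 hr at 37 C. Thioflavin T (30 uM) added, fluorescence read after 1 hr (ex 450, em 510 nm).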
Sfp PPTase inh = inhibitors of Bacillus subtilis Sfp phosphopantetheinyl transferase; Potency, µM, inactives show largest response in the series, negative = inhibition, actives largely listed as inhibitors; Q9F4F7; AID 1490; Biochemical Sfp PPTase activity, qHTS; 310,000 compounds, 3.5% hits;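 further: the enzyme is Sfp with the accession as filed and its product quenches rhodamine fluorescence; potency means the concentration at half of the fitted maximal effect; 0% = enzyme reaction without inhibitor and -100% = no enzyme wells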
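Buffer: 50 mM Hepes-Na pH 7.6, 10 mM MgCl2, 0.01% Nonidet P-40, 0.01% BSA. Enzyme 15 nM, pre-exposed to compound 15 min; substrates then added and fluorescence change tracked over 30 min.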
Starred values were filed as active, the others as inactive; ? = inconclusive; nt = not tested or not shown; [ ] = dose if it differs, or a comment. Hits are enriched below; roughly 5.2% of the tested compounds scored in any of these assays. Unless noted, the call rests on the fitted dose curve; in most records, active means well fitted curve in the direction sought with a large enough effect; inconclusive means small, poorly fitted or top-dose-only effect, or another doubt; inactive means no such curve, though single readings can be large; an effect the other way counts as inactive or inconclusive. Unless noted, on the % scale 0 is the no-effect control and ±100 the full control effect.

SMILES	Tau fluor counter	Coupling enz	Tau FP inhib	Tau ThT inhib	Sfp PPTase inh
Cc1sc2nc(-c3ccccn3)[nH]c(=O)c2c1-c1ccccc1	-0.5%	-7.5	4.4%	3.4%	17.8µM*
NS(=O)(=O)c1ccc(NC(CNS(=O)(=O)c2ccccc2)c2ccccc2)cc1 (stereo not drawn)	-17.6%	2.8	-3.3%	2.9%	28.7%
Cc1ccc(N=Cc2ccc[nH]2)c(O)c1	?	-33.8*	?	15.8µM*	-18.8%
CCOC(=O)c1c(C)[nH]c2c1cc(O)c1ccccc12	?	-33.2*	-3.2%	15.8µM*	-6.4%
N#CC1=C(N)NC(SCc2ccc(Br)cc2)=C(C#N)C12CCCCC2	10µM*[quencher]	-4.3	-12.1%	-18.6%	10.2%
Cc1cccc(CS(=O)(=O)c2ncc(Cl)c(C(=O)Nc3nc4ccc(F)cc4s3)n2)c1	-23.0%	nt	-8.8%	10µM*	nt
N#CC1=C(N)OC2=C(C(=O)CC(c3ccccc3)C2)C1c1ccc2c(c1)OCO2 (stereo not drawn)	?	1.2	-9.3%	-16.8%	-5.8%
CCOC(=O)c1c(C)[nH]c(C)c1S(=O)(=O)NCC(=O)N1CCN(c2cccc(C)c2)C(C)C1 (stereo not drawn)	-15.0%	nt	-0.7%	-6.7%	nt
NCCCCCCC(O)(P(=O)(O)O)P(=O)(O)O	nt	-1.3	nt	nt	-1.3%
CCC(=O)N1CCc2cc(CNS(=O)(=O)c3cc(OC)ccc3OC)ccc21	3.4%	nt	0.0%	1.7%	nt
CSCC[C@H](NC(=O)[C@H](CC(C)C)NC(=O)CNC(=O)[C@@H]1CCCN1C(=O)[C@H](Cc1ccccc1)NC(=O)[C@H](Cc1ccccc1)NC(=O)[C@H](CC(=O)O)NC(=O)[C@H](Cc1cnc[nH]1)NC(=O)[C@H](CCSC)NC(=O)[C@@H](N)CC(=O)O)C(N)=O	nt	-1.5	nt	nt	6.5%
O=C(/C=C/c1ccc(-c2ccccc2)o1)c1ccccc1	-0.5%	-19.6	1.7%	5.6%	15.8µM*
Cn1cccc1-c1nc2ccc(NC(=O)c3ccc([N+](=O)[O-])cc3)cc2[nH]1	?	-4.2	0.0%	1.26µM*	12.1%
CCc1sc(N)nc1-c1ccccc1	-14.2%	-0.9	14.8%	?	79.4µM*
COc1ccc(S(=O)(=O)N2CN(Cc3ccco3)c3nc4ccccc4nc32)cc1	-29.9%	-3.0	?	22.4µM*	56.2µM*
CCC(C)(C)NC(=O)CN(Cc1ccccc1Cl)C(=O)CCC(=O)Nc1cc(C)ccn1	-5.7%	0.2	-15.5%	?	20µM*
Cc1ccc(N=C2NC(=O)/C(=C/C=C/c3ccco3)S2)cc1	?	-0.7	?	6.31µM*	?
NC(=S)N/N=C/c1ccc(-c2cc(Cl)cc(Cl)c2)o1	-26.8%	-1.0	-1.9%	?	50.1µM*
Cc1ccc(CNc2nnc(C)c3nnn(Cc4ccc(F)cc4)c23)cc1	-0.9%	nt	-7.2%	3.1%	nt
O=C1OC(c2ccccc2)=N/C1=C\C=C\c1ccccc1[N+](=O)[O-]	-2.3%	7.7	2.4%	?	-1.4%
Oc1c(C(c2ccc(Cl)cc2)N2CCC3(CC2)OCCO3)sc2nc(-c3ccco3)nn12 (stereo not drawn)	-7.9%	nt	-11.3%	-10.7%	nt
CC(C)c1cccc(C(C)C)c1NC(=O)CNCC(O)c1ccccc1 (stereo not drawn)	nt	1.1	nt	nt	-13.1%
C=CCOC(=O)NC(c1ccc(F)c(F)c1)C(C(=O)CCl)C(=O)OC (stereo not drawn)	-18.1%	2.0	?	-15.4%	?
CC(OC(=O)CCc1c[nH]c2ccccc12)C(=O)c1ccccc1 (stereo not drawn)	11.2µM*[quencher]	-4.8	4.6%	?	6.0%
COC(=O)c1c(N(S(C)(=O)=O)S(C)(=O)=O)sc2c1CCN(c1ncc(C(F)(F)F)cc1Cl)C2	-21.7%	-8.0	0.0%	-15.0%	56.2µM*
SMILES	Tau fluor counter	Coupling enz	Tau FP inhib	Tau ThT inhib	Sfp PPTase inh
CN(C)CCNC(=O)Cn1nc(N2CCN(c3ccccc3)CC2)ccc1=O	8.5%	nt	4.5%	4.6%	nt
CCOC(=O)c1noc2nc(C)n(Cc3ccc([N+](=O)[O-])cc3)c(=O)c12	2.8%	nt	-1.8%	0.3%	nt
CCOC(=O)CNC(=O)N1CCN(S(=O)(=O)c2ccc3c(ccn3C)c2)CC1	2.9%	nt	2.0%	6.2%	nt
COc1ccc(C(=O)NC(=S)N2CCCc3ccccc32)cc1OC	-23.1%	-0.1	1.2%	?	?
O=C(NCCC1=CCCCC1)c1ccc2c(=O)n3nc(Nc4ccccc4)sc3nc2c1	-17.8%	nt	?	?	nt
CCOC(=O)c1[nH]c(C)c(CCC(=O)Nc2ccc(Br)c(C)c2)c1C	-23.2%	nt	-4.2%	-6.4%	nt
COc1ccc(C(=O)N2CCCC(CCC(=O)NCc3ccc(F)c(F)c3)C2)cc1F (stereo not drawn)	-1.0%	0.7	-2.1%	-3.7%	13.3%
CC(NC(=O)NNC(N)=S)(C(F)(F)F)C(F)(F)F	-7.3%	2.9	0.5%	-6.8%	44.7µM*
Cc1ccc(/C=C2\C(=N)N3N=C(CC(=O)N4CCOCC4)SC3=NC2=O)o1	nt	nt	nt	nt	3.7%
CC1CN(c2oc(-c3ccccc3Cl)nc2C#N)CC(C)O1 (stereo not drawn)	0.1%	-0.1	6.1%	-8.3%	5.6%
O=C(COc1ccccc1)NC(=S)N1CCc2ccccc21	4.4%	4.6	3.6%	-10.9%	9.5%
CCOC(=O)c1sc2ccccc2c1S(=O)(=O)N1CCN(c2cc(C)ccc2C)CC1	-13.3%	nt	-13.2%	-9.9%	nt
Cc1cc(C(=O)N/N=C/c2ccc(N(C)C)o2)cs1	nt	nt	nt	nt	12.6µM*
COc1cc(CNc2ccccc2SC)ccc1O	?	-9.4	11.0%	?	79.4µM*
CCN(CC(=O)Nc1c(C(=O)OC)[nH]c2ccc(Cl)cc12)c1ccc2c(c1)OCO2	7.94µM*[quencher]	-5.8	11.8%	?	-17.8%
C=CCN1C(=O)/C(=c2\sc3nc(=O)c(Cc4ccccc4Cl)nn3c2=O)c2ccccc21	-11.9%	0.8	?	?	11.2µM*
Cc1nc(-c2cccc(S(=O)(=O)N3CC(C)OC(C)C3)c2)cs1 (stereo not drawn)	0.7%	2.4	-2.4%	-2.2%	13.8%
COc1cc(NC(=O)c2cc(-c3cccc(Cl)c3)on2)c(OC)cc1Cl	-13.2%	nt	?	-3.0%	nt
C[C@H]1C(O)[C@@]23CCC4C5(C=[N+](CCO)C[C@]4(C)CCC5)C2C[C@@H]1C3 (stereo partly drawn)	-10.4%	0.7	-7.0%	-7.1%	0.5%
OC[C@@H]1OC(O)[C@H](O)[C@H](O)[C@H]1O (stereo partly drawn)	nt	-0.1	nt	nt	?
COCCNC(=S)N(CCc1c(C)[nH]c2ccc(Cl)cc12)Cc1cccs1	8.91µM*[quencher]	-0.5	9.4%	-17.3%	19.8%
O=C(C=C=Nc1ccccc1)C(=O)N=C=Cc1ccccc1	?	1.2	?	10µM*	-0.6%
CCOC(=O)NC1(Nc2ccc(C)cc2)Oc2ccccc2O1	-2.2%	-4.9	2.3%	-0.3%	35.5µM*
O=C(N/N=C/c1cn(-c2cccs2)nc1-c1ccccc1)c1ccc(O)cc1	10µM*[quencher]	-1.4	?	4.7%	-12.9%
